# Legend:
# Test in all cases: DAPPL (digital affinity profiling via proximity ligation, sequencing); 10 mM Tris-HCl pH 7.5, 50 mM NaCl, 1 mM DTT, 4% glycerol, room temperature, 30 min; GST-TFs on glutathione beads, 16-mer random dsDNA library, 0.1% formaldehyde crosslink after washing; high values mean tight binding
# Conditions in all cases: protein: recombinant; tags: N-terminal GST; dsDNA, one strand shown
# ELK1 = target: T1, ELK1 (Homo sapiens, UniProt P19419 1-428)
# T1 sequence: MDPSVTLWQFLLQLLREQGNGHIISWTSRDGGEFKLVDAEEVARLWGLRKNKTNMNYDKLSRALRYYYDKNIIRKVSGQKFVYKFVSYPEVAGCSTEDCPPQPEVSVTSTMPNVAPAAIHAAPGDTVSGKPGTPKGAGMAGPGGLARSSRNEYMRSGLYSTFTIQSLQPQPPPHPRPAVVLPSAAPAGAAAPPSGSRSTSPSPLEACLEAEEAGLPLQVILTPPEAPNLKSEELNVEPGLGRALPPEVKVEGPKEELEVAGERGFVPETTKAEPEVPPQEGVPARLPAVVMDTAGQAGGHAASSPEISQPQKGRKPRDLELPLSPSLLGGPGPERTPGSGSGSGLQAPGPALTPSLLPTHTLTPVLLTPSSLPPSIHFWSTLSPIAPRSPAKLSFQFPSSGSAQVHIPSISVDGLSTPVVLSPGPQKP
# Procedure, shortened: (§1)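 Pools were built from human transcription factors expressed in yeast as GST fusions, captured on glutathione beads and DNA-barcoded, along with a tag-only sample. Incubation with 200 nmole of a 16-mer random double-stranded DNA library lasted 30 min at room temperature in Tris/NaCl/DTT/glycerol buffer, and was followed by washing, 0.1% formaldehyde crosslinking, proximity ligation, PCR amplification and Illumina NextSeq500 sequencing. Binding signal is the quotient of each hexamer's read frequency for a factor and its frequency for the tag-only sample.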
# GABPA = target: T2, GABPA (Homo sapiens, UniProt Q06546 1-454)
# T2 sequence: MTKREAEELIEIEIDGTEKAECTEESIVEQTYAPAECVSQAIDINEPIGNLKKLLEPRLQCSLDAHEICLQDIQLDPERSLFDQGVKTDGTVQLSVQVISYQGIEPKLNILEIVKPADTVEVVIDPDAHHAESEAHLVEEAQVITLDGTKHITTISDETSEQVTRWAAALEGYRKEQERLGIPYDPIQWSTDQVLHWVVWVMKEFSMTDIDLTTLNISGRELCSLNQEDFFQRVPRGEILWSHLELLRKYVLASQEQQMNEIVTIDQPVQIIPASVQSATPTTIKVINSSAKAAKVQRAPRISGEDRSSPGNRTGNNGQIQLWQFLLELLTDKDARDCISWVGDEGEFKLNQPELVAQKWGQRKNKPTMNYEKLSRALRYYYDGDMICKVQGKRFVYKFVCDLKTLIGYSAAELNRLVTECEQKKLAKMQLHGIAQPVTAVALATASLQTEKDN
# Procedure, shortened: as §1
# ELF1 = ELF1 (Homo sapiens, UniProt P32519 1-619)
# Procedure, shortened: as §1
# SPIB = SPIB (Homo sapiens, UniProt Q01892 1-262)
# Procedure, shortened: as §1
# FEV = target: T3, FEV (Homo sapiens, UniProt Q99581 1-238)
# T3 sequence: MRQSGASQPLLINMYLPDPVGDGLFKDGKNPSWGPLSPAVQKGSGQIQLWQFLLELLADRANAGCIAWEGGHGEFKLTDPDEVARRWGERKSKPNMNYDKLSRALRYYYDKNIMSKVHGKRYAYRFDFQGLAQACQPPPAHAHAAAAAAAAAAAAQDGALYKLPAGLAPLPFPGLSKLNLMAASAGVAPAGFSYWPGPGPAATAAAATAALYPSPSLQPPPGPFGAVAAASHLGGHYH
# Procedure, shortened: as §1
# ETV5 = ETV5 (Homo sapiens, UniProt P41161 1-510)
# Procedure, shortened: as §1
# ELF4 = ELF4 (Homo sapiens, UniProt Q99607 1-663)
# Procedure, shortened: as §1
# ELK4 = target: T4, ELK4 (Homo sapiens, UniProt P28324-2 1-405)
# T4 sequence: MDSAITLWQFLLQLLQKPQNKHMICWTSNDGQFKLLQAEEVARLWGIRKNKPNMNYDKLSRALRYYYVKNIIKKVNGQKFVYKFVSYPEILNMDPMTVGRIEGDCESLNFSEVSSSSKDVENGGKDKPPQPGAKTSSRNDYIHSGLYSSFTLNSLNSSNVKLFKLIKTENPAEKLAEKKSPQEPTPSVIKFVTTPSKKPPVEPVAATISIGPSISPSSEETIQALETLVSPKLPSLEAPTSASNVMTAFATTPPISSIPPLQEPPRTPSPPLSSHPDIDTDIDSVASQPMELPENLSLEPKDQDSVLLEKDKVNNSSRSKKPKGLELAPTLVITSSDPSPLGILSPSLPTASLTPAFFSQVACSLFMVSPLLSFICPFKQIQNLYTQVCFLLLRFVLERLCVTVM
# Procedure, shortened: as §1
# ETV2 = target: T5, ETV2 (Homo sapiens, UniProt O00321 1-342)
# T5 sequence: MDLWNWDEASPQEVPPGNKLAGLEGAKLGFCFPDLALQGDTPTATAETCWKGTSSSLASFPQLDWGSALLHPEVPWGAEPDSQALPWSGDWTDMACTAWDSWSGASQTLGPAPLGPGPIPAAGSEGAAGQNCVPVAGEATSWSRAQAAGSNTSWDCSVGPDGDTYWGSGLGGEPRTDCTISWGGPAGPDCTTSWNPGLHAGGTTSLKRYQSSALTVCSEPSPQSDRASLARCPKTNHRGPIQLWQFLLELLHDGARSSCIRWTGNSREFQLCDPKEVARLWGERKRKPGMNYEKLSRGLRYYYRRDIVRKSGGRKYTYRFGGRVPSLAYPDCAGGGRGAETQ
# Procedure, shortened: as §1
# ETV1 = ETV1 (Homo sapiens, UniProt P50549 1-477)
# Procedure, shortened: as §1
# ERF = target: T6, ERF (Homo sapiens, UniProt P50548 1-548)
# T6 sequence: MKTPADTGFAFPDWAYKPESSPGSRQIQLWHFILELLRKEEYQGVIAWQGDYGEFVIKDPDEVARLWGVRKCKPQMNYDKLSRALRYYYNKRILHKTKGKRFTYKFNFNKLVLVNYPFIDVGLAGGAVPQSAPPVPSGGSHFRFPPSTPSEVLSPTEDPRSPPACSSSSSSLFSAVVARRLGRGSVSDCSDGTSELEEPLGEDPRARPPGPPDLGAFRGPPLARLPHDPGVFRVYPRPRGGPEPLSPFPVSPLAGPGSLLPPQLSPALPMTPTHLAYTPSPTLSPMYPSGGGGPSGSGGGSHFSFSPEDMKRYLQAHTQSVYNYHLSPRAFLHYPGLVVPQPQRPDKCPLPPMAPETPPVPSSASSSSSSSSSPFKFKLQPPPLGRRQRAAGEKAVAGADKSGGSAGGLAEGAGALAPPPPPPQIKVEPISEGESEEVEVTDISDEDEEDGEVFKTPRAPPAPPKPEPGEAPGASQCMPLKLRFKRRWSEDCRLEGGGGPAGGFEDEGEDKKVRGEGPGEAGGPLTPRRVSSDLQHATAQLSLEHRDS
# Procedure, shortened: as §1
# ETV3L = target: T7, ETV3L (Homo sapiens, UniProt Q6ZN32 1-361)
# T7 sequence: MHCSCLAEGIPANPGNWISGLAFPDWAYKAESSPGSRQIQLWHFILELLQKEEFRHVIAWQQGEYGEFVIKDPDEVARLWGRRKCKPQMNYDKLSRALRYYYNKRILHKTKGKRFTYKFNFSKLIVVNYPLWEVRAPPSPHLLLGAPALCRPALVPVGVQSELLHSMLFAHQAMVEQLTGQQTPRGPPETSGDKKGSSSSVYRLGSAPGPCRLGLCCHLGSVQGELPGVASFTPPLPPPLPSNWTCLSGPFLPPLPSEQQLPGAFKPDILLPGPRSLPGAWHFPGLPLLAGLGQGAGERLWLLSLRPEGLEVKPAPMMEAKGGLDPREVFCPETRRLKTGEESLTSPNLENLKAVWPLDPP
# Procedure, shortened: as §1
# ETS2 = target: T8, ETS2 (Homo sapiens, UniProt P15036 1-469)
# T8 sequence: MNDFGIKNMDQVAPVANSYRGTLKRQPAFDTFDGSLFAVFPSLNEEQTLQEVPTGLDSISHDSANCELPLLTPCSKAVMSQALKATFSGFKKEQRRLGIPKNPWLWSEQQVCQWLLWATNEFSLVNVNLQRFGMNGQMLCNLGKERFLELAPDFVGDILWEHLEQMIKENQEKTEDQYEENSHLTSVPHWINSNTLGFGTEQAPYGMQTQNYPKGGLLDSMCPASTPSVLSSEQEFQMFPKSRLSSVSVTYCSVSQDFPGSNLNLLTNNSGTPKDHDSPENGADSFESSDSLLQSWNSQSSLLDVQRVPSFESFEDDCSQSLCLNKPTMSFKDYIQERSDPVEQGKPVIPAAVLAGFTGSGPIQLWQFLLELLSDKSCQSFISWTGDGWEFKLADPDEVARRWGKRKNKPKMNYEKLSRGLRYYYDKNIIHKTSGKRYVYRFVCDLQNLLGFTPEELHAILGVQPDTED
# Procedure, shortened: as §1
# ETV1, sequence (P50549 whole entry): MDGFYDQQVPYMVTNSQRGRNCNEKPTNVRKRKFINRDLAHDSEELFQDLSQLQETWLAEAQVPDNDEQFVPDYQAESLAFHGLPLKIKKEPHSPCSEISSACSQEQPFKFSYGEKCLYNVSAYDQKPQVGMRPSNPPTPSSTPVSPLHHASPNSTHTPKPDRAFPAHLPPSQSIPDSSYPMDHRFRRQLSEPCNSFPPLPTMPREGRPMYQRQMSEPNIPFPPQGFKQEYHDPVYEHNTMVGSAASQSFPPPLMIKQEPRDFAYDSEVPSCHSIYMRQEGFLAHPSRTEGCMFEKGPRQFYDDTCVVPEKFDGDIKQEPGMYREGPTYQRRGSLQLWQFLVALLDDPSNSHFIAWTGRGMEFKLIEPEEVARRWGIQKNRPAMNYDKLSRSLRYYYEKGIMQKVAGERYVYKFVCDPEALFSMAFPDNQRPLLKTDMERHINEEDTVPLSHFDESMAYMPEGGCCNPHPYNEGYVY
# ETV5, sequence (P41161 whole entry): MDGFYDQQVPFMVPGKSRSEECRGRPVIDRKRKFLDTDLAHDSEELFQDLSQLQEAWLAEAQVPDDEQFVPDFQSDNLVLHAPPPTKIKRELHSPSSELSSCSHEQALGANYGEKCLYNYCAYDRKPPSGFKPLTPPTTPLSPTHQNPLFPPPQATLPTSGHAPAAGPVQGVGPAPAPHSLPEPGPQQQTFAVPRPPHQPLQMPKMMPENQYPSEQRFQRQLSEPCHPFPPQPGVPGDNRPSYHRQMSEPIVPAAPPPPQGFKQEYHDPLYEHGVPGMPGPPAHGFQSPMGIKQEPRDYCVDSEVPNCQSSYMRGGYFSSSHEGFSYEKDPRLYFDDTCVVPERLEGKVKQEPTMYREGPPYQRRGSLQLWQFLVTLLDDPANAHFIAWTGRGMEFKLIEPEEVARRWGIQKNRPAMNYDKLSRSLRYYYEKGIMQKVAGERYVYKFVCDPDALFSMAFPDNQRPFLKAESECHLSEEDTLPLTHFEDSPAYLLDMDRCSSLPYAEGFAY
# SPIB, sequence (Q01892 whole entry): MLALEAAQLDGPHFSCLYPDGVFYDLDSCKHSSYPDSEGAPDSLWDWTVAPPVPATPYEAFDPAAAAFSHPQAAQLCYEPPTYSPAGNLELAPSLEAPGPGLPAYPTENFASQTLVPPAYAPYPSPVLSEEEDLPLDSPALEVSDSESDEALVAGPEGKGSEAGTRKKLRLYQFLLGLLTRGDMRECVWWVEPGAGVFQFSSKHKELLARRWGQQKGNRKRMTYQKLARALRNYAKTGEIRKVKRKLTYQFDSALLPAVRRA
# ELF1, sequence (P32519 whole entry): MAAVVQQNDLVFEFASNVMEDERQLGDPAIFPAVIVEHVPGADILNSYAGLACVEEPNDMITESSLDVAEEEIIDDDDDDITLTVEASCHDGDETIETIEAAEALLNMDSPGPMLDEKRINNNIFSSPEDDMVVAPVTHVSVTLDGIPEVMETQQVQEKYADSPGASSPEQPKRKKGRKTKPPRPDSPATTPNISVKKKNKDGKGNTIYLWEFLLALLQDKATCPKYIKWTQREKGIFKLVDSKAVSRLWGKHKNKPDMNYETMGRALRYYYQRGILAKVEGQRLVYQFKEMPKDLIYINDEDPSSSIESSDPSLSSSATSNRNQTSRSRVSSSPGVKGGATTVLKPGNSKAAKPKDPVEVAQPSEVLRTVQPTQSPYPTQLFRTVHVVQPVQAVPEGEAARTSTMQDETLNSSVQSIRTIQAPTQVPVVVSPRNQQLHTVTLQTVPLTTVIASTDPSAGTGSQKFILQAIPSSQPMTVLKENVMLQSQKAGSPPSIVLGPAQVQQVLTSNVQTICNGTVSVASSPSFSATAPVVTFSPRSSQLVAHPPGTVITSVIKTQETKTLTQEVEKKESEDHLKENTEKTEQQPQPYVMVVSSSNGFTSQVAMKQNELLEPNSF
# ELF4, sequence (Q99607 whole entry): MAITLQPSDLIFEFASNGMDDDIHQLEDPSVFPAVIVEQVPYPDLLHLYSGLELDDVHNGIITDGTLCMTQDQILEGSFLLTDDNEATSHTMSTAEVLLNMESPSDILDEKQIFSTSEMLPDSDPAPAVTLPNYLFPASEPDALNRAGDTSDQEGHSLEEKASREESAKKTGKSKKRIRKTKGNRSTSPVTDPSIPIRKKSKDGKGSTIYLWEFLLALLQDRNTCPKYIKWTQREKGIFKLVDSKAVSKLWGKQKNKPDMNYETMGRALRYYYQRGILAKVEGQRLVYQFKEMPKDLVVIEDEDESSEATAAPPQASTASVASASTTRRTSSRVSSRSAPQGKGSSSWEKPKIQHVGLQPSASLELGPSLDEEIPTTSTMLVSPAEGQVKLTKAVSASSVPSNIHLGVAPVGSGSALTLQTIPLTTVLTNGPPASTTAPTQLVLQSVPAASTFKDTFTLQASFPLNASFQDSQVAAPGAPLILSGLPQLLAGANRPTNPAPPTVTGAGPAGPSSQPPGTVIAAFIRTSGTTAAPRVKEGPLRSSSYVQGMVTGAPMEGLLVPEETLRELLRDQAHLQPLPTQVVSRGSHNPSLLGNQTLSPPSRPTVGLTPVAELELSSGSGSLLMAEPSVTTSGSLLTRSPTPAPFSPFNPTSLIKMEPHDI
sequence,measurement,setting,value
GCCTGA,binding signal,ELK1,"1.13 fold enrichment (6-mer frequency, TF over GST control)"
same,binding signal,GABPA,"1.11 fold enrichment (6-mer frequency, TF over GST control)"
same,binding signal,ELF1,"1.04 fold enrichment (6-mer frequency, TF over GST control)"
same,binding signal,SPIB,"1.09 fold enrichment (6-mer frequency, TF over GST control)"
same,binding signal,FEV,"1.1 fold enrichment (6-mer frequency, TF over GST control)"
same,binding signal,ETV5,"1.09 fold enrichment (6-mer frequency, TF over GST control)"
same,binding signal,ELF4,"1.06 fold enrichment (6-mer frequency, TF over GST control)"
same,binding signal,ELK4,"1.07 fold enrichment (6-mer frequency, TF over GST control)"
same,binding signal,ETV2,"1.03 fold enrichment (6-mer frequency, TF over GST control)"
same,binding signal,ETV1,"1.05 fold enrichment (6-mer frequency, TF over GST control)"
same,binding signal,ERF,"1.07 fold enrichment (6-mer frequency, TF over GST control)"
same,binding signal,ETV3L,"1.12 fold enrichment (6-mer frequency, TF over GST control)"
same,binding signal,ETS2,"1.02 fold enrichment (6-mer frequency, TF over GST control)"

# From paper PMC7862700, “An all-to-all approach to the identification of sequence-specific readers for epigenetic DNA modifications on cytosine”
